Structures can show the parent of a compound that is named as a salt. ± gives the standard deviation of the averaged measurements.

The subject of the experiment is Mv4-11. Kind of experiment: cell viability relative to DMSO control (bortezomib = 0%); higher = less growth inhibition. The settings on record: 10 nM; 72 h. The gist of the method: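 In duplicate runs, a library of 679 approved and investigational compounds in 384-well plates received acute myeloid leukemia cells at 1000 cells per well in 50 µL, with each compound at a single 10 nM dose for 72 h. CellTiter-Glo luminescence, read on an EnVision reader, served as the viability measure. Each plate was normalized by linear regression between DMSO-treated cells (100%) and positive-control-treated cells (0%).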
As a reminder, the cell viability is a read-out of living cells in per cent, often relative to untreated cells. In the case of `CNC(=O)c1cc(Oc2ccc(NC(=O)Nc3cc(C(C)(C)C)nn3-c3ccc4ncccc4c3)c(F)c2)ccn1` [DCC-2036 (Rebastinib)], the cell viability came to 107 ± 7.3%.
Turning to `CCS(=O)(=O)N1CC(CC#N)(n2cc(-c3ncnc4[nH]ccc34)cn2)C1`, the cell viability was determined as 105 ± 8.7%.
In the case of `N#CC(c1ccnc(NCCc2cccnc2)n1)c1nc2ccccc2s1` (stereo not given), the cell viability came out at 109 ± 28%.
`CCOc1cc(N2CCC(O)CC2)ccc1Nc1ncc2c(n1)N(C)c1ccccc1C(=O)N2C`: the cell viability came to 98.8 ± 2%.
Regarding `N#Cc1c(Oc2ccc(F)c(NC(=O)Cc3cccc(C(F)(F)F)c3)c2)ccc2nc(NC(=O)C3CC3)sc12`, the cell viability was determined as 114 ± 6.7%.
The figure for `COc1ccc2c3n(c(=NC(=O)c4cccnc4)nc2c1OC)CCN3` is 102 ± 2.9%; for `C[C@@H]1O[C@@H](Oc2c(-c3cc(O)c(O)c(O)c3)oc3cc(O)cc(O)c3c2=O)[C@H](O)[C@H](O)[C@H]1O` [Myricetrin] it is 112 ± 35%; for `Cc1ncc(CCCN(C)C)cc1Nc1ncc2c(n1)-c1ccc(C(F)(F)F)cc1NC(=S)C2` it is 108 ± 7.1%.
Regarding `Cc1cc2c(F)c(Oc3ncnn4cc(OC[C@@H](C)OC(=O)[C@H](C)N)c(C)c34)ccc2[nH]1`, the cell viability was 106 ± 5.3%.
With `COc1cccc(-c2cc(=O)c3ccccc3o2)c1N`, the cell viability amounted to 103 ± 8.4%.
With `O=C1C(Cl)=C(NCCN2CCOCC2)C(=O)c2ncccc21`, the cell viability stood at 121 ± 2.5%.
Turning to `CCCCNc1ncc(C(=O)NCc2ccc(-n3ccnc3)cc2)c(NC2CCC(O)CC2)n1` (stereo not given), the cell viability is 115.2 ± 0.28%.
For the molecule `CCCS(=O)(=O)Nc1ccc(F)c(C(=O)c2c[nH]c3ncc(Cl)cc23)c1F`, the cell viability came to 135 ± 12%.
For `CN(C)C(=O)c1ccc(S(=O)(=O)c2ccc(NC(=O)[C@@](C)(O)C(F)(F)F)c(Cl)c2)cc1`, the cell viability was found to be 109 ± 7%.
On to `O=C(NCCCNc1nc(Nc2cccc(NC(=O)N3CCCC3)c2)ncc1I)c1cccs1`, for which the cell viability is 97.5 ± 5.3%.
Turning to `Cc1ccc(-n2nc(C(C)(C)C)cc2NC(=O)Nc2ccc(OCCN3CCOCC3)c3ccccc23)cc1` [Doramapimod], the cell viability came out at 98.1 ± 1.1%.
The figure for `CN(C)C/C=C/C(=O)Nc1cc2c(Nc3ccc(F)c(Cl)c3)ncnc2cc1O[C@H]1CCOC1` [Afatinib (BIBW2992) Dimaleate] is 102 ± 7.5%.
Turning to `N#Cc1ccc(COc2ccc(-c3cccc4nc(NC(=O)C5CC5)nn34)cc2)cn1` [GLPG0634 analogue], the cell viability was found to be 119 ± 3.4%.
In the case of `COc1ccc(Cl)c(Nc2nc3ccccc3nc2NS(=O)(=O)c2cccc(NC(=O)C(C)(C)N)c2)c1` [Pilaralisib (XL147)], the cell viability came out at 110 ± 11%.
As for `CC1(C)CC[C@]2(C(=O)O)CC[C@]3(C)C(=CC[C@@H]4[C@@]5(C)CC[C@H](O[C@@H]6O[C@H](C(=O)O)[C@@H](O)[C@H](O[C@@H]7OC[C@@H](O)[C@H](O)[C@H]7O)[C@H]6O)C(C)(C)[C@@H]5CC[C@]43C)[C@@H]2C1` [Momordin Ic], the cell viability came out at 106 ± 5%.
For the molecule `CNC(=O)c1c(C)oc2cc(Oc3ncnc4cc(OC)c(OC)cc34)ccc12` [Fruquintinib], the cell viability was 106 ± 2.8%.
As for `N#CC(=Cc1cc(Cl)cc(Cl)c1)c1cccnc1`, the cell viability turned out to be 108 ± 7.3%.
In the case of `O=C1NC(=O)/C(=C/c2ccc(-c3ccc(F)cc3O)o2)S1`, the cell viability was 95.5 ± 9.9%.
Regarding `Cc1nc(NC(=O)N2CCC[C@@H]2C(N)=O)sc1-c1ccnc(C(C)(C)C(F)(F)F)c1` [BYL-719(Alpelisib)], the cell viability was determined as 102 ± 15%.
As for `O=C(Nc1ccc(OC(F)(F)F)cc1)c1sccc1NCc1ccnc2ccccc12`, the cell viability is 109 ± 6%.
In the case of `C=CC(=O)Nc1cccc(C)c1Nc1ncc2cc(-c3c(Cl)c(OC)cc(OC)c3Cl)ccc2n1`, the cell viability turned out to be 112 ± 1.2%.
The result for `COc1ccc(S(=O)(=O)Nc2ccccc2CN(C)C/C=C/c2ccc(Cl)cc2)cc1` [KN-92 (hydrochloride)] reads 109 ± 10%.
As to `Cc1nc(Nc2ncc(C(=O)Nc3c(C)cccc3Cl)s2)cc(N2CCN(CCO)CC2)n1` [Dasatinib monohydrate], the cell viability was 106 ± 9.4%.
With `CCOC(=O)c1cnc2ccc(-c3cncc(NS(=O)(=O)c4ccccc4)c3)cn12`, the cell viability turned out to be 103 ± 14%.
For `CNC(=O)c1ccccc1Nc1nc(Nc2ccc(N3CCOCC3)cc2OC)ncc1Cl`, the cell viability stood at 109 ± 5.5%.
The result for `CNCCNS(=O)(=O)c1cccc2cnccc12` [H-8 (hydrochloride)] reads 108 ± 7.2%.
As for `C=CC(=O)Nc1cc(Nc2nccc(-c3c[nH]c4ccccc34)n2)c(OC)cc1N(C)CCN(C)C`, the cell viability amounted to 121 ± 6.1%.
As to `Nc1nccc(Oc2ccc(NC(=O)c3c[nH]cc(-c4ccc(F)cc4)c3=O)cc2F)c1Cl`, the cell viability is 83.1 ± 3.7%.
For `COc1ccc2c(c1)c(C1=C(c3c[nH]c4ccccc34)C(=O)NC1=O)cn2CCCN(C)C`, the cell viability was determined as 103 ± 7.6%.
The result for `CCN(CC)CC(=O)Nc1c(C)cccc1C` [Lidocaine Hydrochloride hydrate] reads 113 ± 8.3%; that for `O=C1NC(=O)C(=Cc2ccc(-c3ccc(F)cc3)o2)S1` (stereo in doubt), 108 ± 13%; that for `C[C@@H]1O[C@@H](O[C@@H]2[C@@H](O)[C@H](OCCc3ccc(O)c(O)c3)O[C@H](CO)[C@H]2OC(=O)/C=C/c2ccc(O)c(O)c2)[C@H](O)[C@H](O)[C@H]1O` [Verbascoside], 91.6 ± 5.3%.
As to `Cc1c(C)c2c(c(C)c1O)CC[C@@](C)(CCC[C@H](C)CCC[C@H](C)CCCC(C)C)O2` [Vitamin E], the cell viability amounted to 107 ± 16%.
As to `N#CC(=Cc1ccc2[nH]ccc2c1)C(N)=C(C#N)C#N`, the cell viability was 103.5 ± 0.36%.
As for `COc1ccc2cc1Oc1ccc(cc1)C[C@H]1c3cc(c(OC)cc3CCN1C)Oc1c(O)c(OC)cc3c1[C@H](C2)N(C)CC3` [(+)-Fangchinoline], the cell viability amounted to 114 ± 1.3%.

The record behind these values is the supplement of paper PMC8699584.
